# VDR inh = vitamin D3 receptor (human) inhibition; P11473; VDR-SRC2-3 peptide fluorescence polarization, 2 h; Potency, µM, for inactives: max response, negative = inhibition, actives largely listed as inhibitors; hit rate 0.93% among 400,000; AID 504847; also: % is scaled to controls: 0 for no effect and ±100 for the full control effect
#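 Fluorescence polarization assay of small-molecule disruption of VDR binding to coregulator peptide SRC2-3. Compounds and controls pin-transferred, then read after 2 h incubation at ambient room temperature.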
# PTAP TSG101 blk = blocks PTAP/TSG101 interaction to inhibit HIV-1 budding; Potency, µM (series often up to 115 µM), for the others: at the highest dose activity change, negative = inhibition, hits mostly inhibitors; AID 493005; 340,000 tested, under 10 active; Q99816; Fluorescence polarization, FITC-PTAP peptide / Tsg101 binding; active = well fitted inhibition curve with a large enough effect in the main read-out, with a control signal flat, not every such curve was filed as active; inconclusive = small, poorly fitted or top-dose-only effect, or effect the other way, or a change in a side signal; inactive = no such curve, though single readings can be large or run the other way; also: % of control where 0% means no effect
#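 Fluorescence anisotropy tracks displacement of a FITC-tagged PTAP peptide (50 nM) from the Tsg101 binding domain (10 uM), following a 20 min room-temperature incubation at pH 7.5.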
# USP1 inh = inhibitors of human USP1/UAF1 deubiquitinase. O94782. hit rate 0.23% among 390,000. AID 743255. recombinant USP1/UAF1, Ub-Rhodamine cleavage fluorescence. Potency, µM (doses to about 57.1 µM), inactives show top-dose activity change, negative = inhibition, usual class: inhibitors; also: % is scaled to controls: 0 for no effect and ±100 for the full control effect; nearly all actives have a fitted effect of over 60% in size
# Target sequence (O94782 whole entry, looked up): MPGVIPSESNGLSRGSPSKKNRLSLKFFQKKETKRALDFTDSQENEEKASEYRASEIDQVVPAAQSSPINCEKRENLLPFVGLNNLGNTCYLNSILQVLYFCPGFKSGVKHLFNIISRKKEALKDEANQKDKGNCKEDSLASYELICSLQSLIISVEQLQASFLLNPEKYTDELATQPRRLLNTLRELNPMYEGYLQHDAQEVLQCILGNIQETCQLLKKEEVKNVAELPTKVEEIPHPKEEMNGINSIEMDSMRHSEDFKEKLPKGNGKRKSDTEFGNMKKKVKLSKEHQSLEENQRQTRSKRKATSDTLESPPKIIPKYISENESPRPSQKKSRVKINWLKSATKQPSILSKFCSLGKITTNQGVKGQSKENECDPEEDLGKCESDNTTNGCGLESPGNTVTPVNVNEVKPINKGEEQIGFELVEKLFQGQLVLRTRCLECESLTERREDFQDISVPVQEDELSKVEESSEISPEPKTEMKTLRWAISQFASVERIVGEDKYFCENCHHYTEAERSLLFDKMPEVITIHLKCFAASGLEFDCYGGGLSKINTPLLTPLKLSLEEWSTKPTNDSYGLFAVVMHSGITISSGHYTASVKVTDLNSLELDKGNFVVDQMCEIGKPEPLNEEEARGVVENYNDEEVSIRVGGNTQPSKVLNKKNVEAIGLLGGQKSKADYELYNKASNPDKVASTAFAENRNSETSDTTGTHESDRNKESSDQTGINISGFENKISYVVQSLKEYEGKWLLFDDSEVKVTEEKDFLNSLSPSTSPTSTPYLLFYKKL
#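 USP1/UAF1 complex (1 nM) preincubated 15 min at room temperature with compound, then Ub-Rho substrate (150 nM final) added. Kinetic fluorescence at 480/540 nm over 6 reads at 60 s intervals; 50 mM HEPES pH 7.8, 0.5 mM EDTA, 0.1 mg/ml BSA, 1 mM TCEP, 0.01% Tween-20.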
# PLK1 PBD block = inhibitors of human PLK1 polo-box domain binding | P53350 | Plk1 PBD binding of FITC phosphopeptide, fluorescence polarization | Potency, µM, without a hit: max response, negative = inhibition, hits mostly inhibitors | hit rate 2.8% among 360,000 | AID 720504; also: series mostly up to about 57 µM; % is scaled to controls: 0 for no effect and ±100 for the full control effect; nearly all actives have a fitted effect of over 65% in size
# GCN5L2 inh = GCN5L2 (KAT2A) acetyltransferase inhibition; Q92830; GCN5L2 HAT assay, ThioGlo1 CoA-SH fluorescence; Potency, µM (titrated, usually from 58.9 µM), for the others: top-dose activity change, negative = inhibition, most hits filed as inhibitors; hit rate 0.21% among 390,000; AID 504327; also: % is scaled to controls: 0 for no effect and ±100 for the full control effect
#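 qHTS, 1536-well. 20nM enzyme, pH 7.5 HEPES/EDTA/Tween-20 buffer; 15 min compound preinc., RT. Start: 75uM H3(1-25), 70uM AcCoA, 50uM ThioGlo1. Read Ex340/Em540 at t=0 (autofluorescence flag) and t=20 min.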
# The depositor's hits bear a star; ? = inconclusive; nt = no result shown. Rows were chosen to be rich in hits. Some 3% of all compounds tested hit in one or more screens of this group. Unless noted, calls follow the shape of the dose curve; as a rule, active = well fitted curve in the direction sought with a large enough effect; inconclusive = small, poorly fitted or top-dose-only effect, or another doubt; inactive = no such curve, though single readings can be large; an effect the other way counts as inactive or inconclusive. Potency is read from the fitted curve at half-maximal effect.
SMILES,VDR inh,PTAP TSG101 blk,USP1 inh,PLK1 PBD block,GCN5L2 inh
Cn1c(SCC(=O)NC2CC2)nnc1-c1ccccc1Cl,-8.0%,-9.5%,-3.1%,26.7µM*,-19.1%
CCc1ccc(NC(=O)Cc2ccc(OC)cc2)cc1,nt,nt,nt,nt,2.4%
Cn1c(Cn2c(=O)sc3ccccc32)nnc1SCC(=O)NC1CCCC1,-22.6%,-3.6%,-9.7%,23.8µM*,-2.0%
COc1ccc(OC)c(N2C(=O)[C@@H]3C(c4ccccc4Cl)=NO[C@@H]3C2=O)c1,-2.1%,-7.3%,-15.6%,18.9µM*,-27.1%
C=C1C2=CC(=O)OC(c3ccoc3)[C@]2(C)CCC1[C@]1(C)C=CC(=O)C(C)(C)C1CC(=O)OC (stereo partly specified),39.8µM*,nt,nt,nt,1.0%
CCOC(=O)C1(C)/C(=N/Nc2ccccc2)C(=O)C(=O)N1c1ccccc1 (stereo unspecified),?,-2.5%,-8.5%,23.8µM*,-0.9%
O=C(OCc1cc(=O)n2c3c(sc2n1)CCCC3)c1cccc(NC(=O)c2ccccc2F)c1,9.9%,nt,-17.1%,nt,-8.5%
CCC(=O)OCOc1ccc(/C=C2/CCC(CN(C)C)C2=O)cc1 (stereo unspecified),10µM*,-1.3%,-13.6%,4.74µM*,nt
O=C(c1ccc([N+](=O)[O-])cc1)N1CCSC1c1ccc(Br)cc1 (stereo unspecified),-16.3%,0.5%,-9.8%,16.8µM*,-14.8%
O=C(c1ccc(Cl)cc1)C(CN1CCCC1)c1ccccc1 (stereo unspecified),25.1µM*,-4.8%,-31.5%,0.0%,-2.8%
N=C1/C(=C/c2ccc(OCc3ccccc3F)cc2)C(=O)N=C2SC(CC(=O)N3CCOCC3)=NN12,-14.3%,-5.2%,-8.8%,37.7µM*,-21.8%
Cc1cc(C)n(CCc2nc(-c3ccc(-c4ccccc4)cc3)cs2)n1,-13.9%,-6.2%,-19.5%,-8.3%,-7.8%
Cc1cccc(NCc2ccc(O)c3ncccc23)c1C,?,0.9%,-14.4%,5.97µM*,0.0%
Cc1nc2cnc(N3CCN(C)CC3)nc2n(CCc2ccccc2)c1=O,6.5%,nt,nt,nt,-26.1%
COCCCN(Cc1ccco1)C(=O)c1cc2c(s1)-c1ccccc1OC2,8.6%,nt,-21.9%,nt,-8.9%
CC1=C(c2ccc(C)c(C)c2)S(=O)(=O)N(Cc2ccc(C(=O)NCc3ccc(C)cc3)cc2)C1=O,8.7%,nt,-18.2%,nt,-3.2%
Cc1cc(-c2nnc3sc(C4CCCCC4)nn23)n[nH]1,-14.3%,-4.5%,-12.5%,26.7µM*,3.2%
COc1ccc2c(c1)-c1c(sn(-c3ccccc3)c1=S)C(C)(C)N2,6.4%,0.8%,-22.0%,-5.6%,-14.3%
CCN(CC)CCCNC(=O)c1cn(CC)c2ccc(S(=O)(=O)N3CCc4ccccc4C3)cc2c1=O,1.1%,-3.4%,-17.9%,2.7%,-2.6%
CCOc1ccccc1N(C)C(=O)c1ccc2c(=O)n3c(nc2c1)CCCCC3,-21.7%,-8.7%,-10.6%,23.8µM*,-3.0%
CC(/C=C1\SC(=S)N(CCC(=O)Nc2cccc(C(=O)O)c2)C1=O)=C\c1ccccc1,?,-7.3%,-20.8%,23.8µM*,-10.1%
CCOc1ccc(NC(=O)N2CC=C(c3c[nH]c4ccccc34)CC2)cc1,13.0%,nt,-13.2%,nt,-2.1%
CCCCNC1=CC(=O)C(NCCCC)=CC1=O,?,-5.7%,-14.1%,-17.7%,nt
CC(=O)NCc1ccc(S(=O)(=O)N2CCCN(C)CC2)cc1,?,-2.5%,-14.5%,3.77µM*,5.6%
CCN(CC)c1ccc(NC(=O)COc2ccccc2C#N)cc1S(=O)(=O)Nc1ccc(OC)cc1,7.5%,0.2%,-13.8%,?,-6.6%
SMILES,VDR inh,PTAP TSG101 blk,USP1 inh,PLK1 PBD block,GCN5L2 inh
Nc1nc(SCC(=O)NCCCO)nc2sc3c(c12)CCC3,10.9%,-0.1%,-5.6%,-5.4%,-5.9%
Cc1ccccc1CSc1nc2cccnc2n1Cc1ccc(C(=O)NCCc2cccs2)cc1,5.0%,nt,?,nt,-2.5%
O=C(CSc1nc2cc(Cl)ccc2s1)c1cc2ccccc2o1,27.7%,?,28.2µM*,?,-12.7%
CC(=O)N1c2ccc(S(=O)(=O)N3CCCCC3)cc2CC1C(=O)NCc1ccc(N(C)C)cc1 (stereo unspecified),-23.1%,-0.4%,-21.2%,21.2µM*,-21.6%
S=C(Nc1ccccc1)Nn1cnnc1,-17.1%,-2.9%,-2.7%,18.9µM*,-16.2%
Oc1ccc(Br)cc1C1C=C(c2ccc3c(c2)OCO3)NC(c2ccc(F)c(Br)c2)N1 (stereo unspecified),50.1µM*,nt,nt,nt,nt
CC[n+]1ccc(C[n+]2ccccc2)c2ccccc21,-20.6%,-2.8%,-17.7%,-16.4%,28.2µM*
CC(C)Cc1ccc(C(C)/C=C2/CCC(CN3CCCCC3)C2=O)cc1 (stereo unspecified),?,-0.5%,-12.4%,13.4µM*,nt
OC(CCc1cccc(Cl)c1)c1cccs1 (stereo unspecified),?,-5.3%,-21.5%,21.2µM*,-13.4%
COc1ccc(Br)c(C(=O)Nc2cc3c(cc2N2CCCC2)n(C)c(=O)c(=O)n3C)c1,-5.2%,nt,-11.2%,nt,5.7%
Cc1ccc(S(=O)(=O)NCCC(=O)OCC(=O)NC(=O)c2cccn2C)cc1,4.7%,-1.1%,-26.0%,-0.3%,21.7%
CCOc1ccccc1CNC(=O)CCCN1C(=O)c2cccnc2Oc2ccc(Cl)cc21,9.2%,nt,-30.5%,nt,-9.6%
Cn1c(=O)c([N+](=O)[O-])c(-n2ccnc2)c2ccccc21,20µM*,-4.1%,-13.8%,-6.2%,-2.8%
CCc1nc2ccc(C(=O)NCCOc3ccc(OC)cc3)cn2c1N(C)CCCc1ccccc1,nt,nt,nt,-7.8%,nt
Cc1[nH]c2ccccc2c1CC#N,11.6%,-0.6%,-11.0%,-4.9%,-2.0%
CC(C)CCC(O)(CCC(C)C)C(=O)NN1CCCCC1,-0.9%,0.6%,-14.0%,5.8%,-3.7%
CC1=C(C)/C(=N\OC(=O)/C=C/c2ccccc2)C=CC1=O,?,-6.3%,-21.4%,2.99µM*,3.3%
C=C1Nc2ccccc2C(=O)N1c1ccc(C(=O)N2CCN(C(=O)c3ccco3)CC2)cc1,4.8%,nt,nt,nt,nt
Cc1cccc(N2CCN(C(=O)C3CCC(=O)N(C4CC4)C3)CC2)c1C (stereo unspecified),?,-7.7%,-24.2%,7.52µM*,-2.2%
Cn1c(CO)c(-c2ccccc2)c2cc([N+](=O)[O-])ccc21,14.6%,-8.0%,-7.9%,-4.2%,0.8%
CCCCN1C(=O)C(=O)N(CC(=O)Nc2cc(Cl)ccc2OC)C1=O,-15.4%,0.9%,-3.5%,-11.5%,-1.7%
Cc1ccc(-c2cc(-c3ccccc3)no2)cc1,-5.3%,nt,-18.8%,-0.6%,-2.4%
C=C(CN(C)C)C(=O)c1ccc(OC2OC(COC(C)=O)C(OC(C)=O)C(OC(C)=O)C2OC(C)=O)cc1 (stereo unspecified),39.8µM*,-3.8%,3.3%,15µM*,nt
